According to PMC12864922, “TDP-43 directly inhibits mRNA accumulation in neurites through modulation of mRNA stability”:
Over roughly 9,900 sequences, “r (bound/input frequency ratio)” has its median near 0.7; the highest 2% begin near 6.5. The list comes from a sample in which the highest values are over-represented; it also holds similar and randomly drawn sequences.

B1: ENSMUSG00000061578.134|Ksr2|58:63;126:130;148:163;199:203 (ssRNA)
RNA: GGGAGUUCUACAGUCCGACGAUCGCUUCGAUAUCCGCAUGCUAAUGGCUUCCCCCAAAGUCCCGAGUCCUGAGAACCGGGGCUGUGGCAAGAGAGUUCUGCACACAUCUCUCUGUGGGGCUAGCAAUGCCGGGGUUAAGUUCUCCCUCGGUGAUGGAGACGGUCCUGGCAUACCAUGAUGGGUUACAUGGCACACACACACACACAAACUGUUUACAAUGGUCUCCCUGCCUCUCACGGGCACACAUCCAGGAGAAUGCACAUAGAGAGGUUCUGUGGUCUCUGCUGUCGCCUGGUGCUGAAUCUCUUGCGGUCGCACUAGUGUGGAAUUCUCGGGUGUCAAGG
B2: ENSMUSG00000029636.224|Wasf3|112:116;205:212 (ssRNA)
RNA: GGGAGUUCUACAGUCCGACGAUCGCUUCGAUAUCCGCAUGCUAUUGCAGAGGGACCAGGACACUGCCUUCCCUUAGGUGCAUUAUUUACGUGGCCUGCAGCUCUUAAUAUCUCUCACUGUUUAUGAAAAGAAAGAUUCAGAUCCGGGGUGACAUACACACAGUUGACAGGGAAUGCCUGUGGGAUAAUUAAAAAUGGUUUUUGCUCAUGAGUUUGGGAUGUCACCCAGCCGCCCACAUCGCCUGCUAACACACACGACGCCUGUCCGCUUGGCCAGCUAUCCUGUAACACCUGCCAGUAGUAGCUCUUGCGGUCGCACUAGUGUGGAAUUCUCGGGUGUCAAGG
B3: ENSMUSG00000031028.392|Tub (ssRNA)
RNA: GGGAGUUCUACAGUCCGACGAUCGCUUCGAUAUCCGCAUGCUAAGCUCCUGGUGAUAAUGCCUUUUCUUGACCACUGGCGCUGUGAACACAGGCUAAUGGACUUCAGAUACCAGGGCCCCGGGAUCACCUGGGUUAGCCUCUCCCACAGGAAGAUCCCUUACCCCUCAUCCCCUCUUCUUUUUGGUCCUUGGCUGGGUAGCAAAUUGGUGAGAAGAGCAGCCUAGUCUGUAAGAGUGCAGGGCAGCUGGAACCUUAGGCAGCUCCUCUGUAUGCUACCGGCUCCACACCCUAACACUCUCCACCUCUUGCGGUCGCACUAGUGUGGAAUUCUCGGGUGUCAAGG
B4: ENSMUSG00000029028.200|Lrrc47 (ssRNA)
RNA: GGGAGUUCUACAGUCCGACGAUCGCUUCGAUAUCCGCAUGCUAUGUACCAGCACACAGCUGCCAUCCCUCGAGCCACAGUGCCUGGUCCUAAGGACCCAGCAGCUGCACAGAGGACUUGGUGGCCCCGUGCCUUGCCAUCUGGCUGAGAAGAGAACCAGACCCUCAGCCUUCCCCCUCGACACCUUCUCGUUGGUGACCUCUGACCUUAAAGGACCAUUUCUACCUUCUGUAAAAGAACACCUGUUUGGGGUUGCGUGCGGCUUUCAUCCUAAGGCCGUGCGAGAGCCGUUAGCUGUCAGAACCUCUUGCGGUCGCACUAGUGUGGAAUUCUCGGGUGUCAAGG
B5: ENSMUSG00000061578.980|Ksr2 (ssRNA)
RNA: GGGAGUUCUACAGUCCGACGAUCGCUUCGAUAUCCGCAUGCUAAUCCAUGACUCAGAAUUUUCCAGAGACCCAAUCCCUCGGGGUCCACUUAGUGAUGGGACCAUACAAGAGUUUAUUUCCAAUUAGAGAAUUGGGUCAACUGGGAAAGGCUUCUUUCCUGGUAACCCUGCUACUGAUACUAUGUUGAAACAGGAAUCGACUCUAACUGCUUUUUGGCCUCUUCCCUGCACGGGAGUCUCAAAAUCAAGUUUUUACCCAGUGGCCUCUGGGAUCCACUCUCUCUACUCCUGAACUCUUAAAACCUCUUGCGGUCGCACUAGUGUGGAAUUCUCGGGUGUCAAGG
B6: ENSMUSG00000061578.705|Ksr2 (ssRNA)
RNA: GGGAGUUCUACAGUCCGACGAUCGCUUCGAUAUCCGCAUGCUAUUGAGGUGCCUUCCUGUAGUCUCUUGUGUCAUCUUCUUCUAAGACCACUAAUAACACCGCCUUUCUCCUUGAUCCGGGCCUCAGACCUCUUCAGAGAUUCUUUCUCUGAAUGUACGUGGGGGACUCCAACAGAUGUUGGGAGAAGACUCAAUAUGAGCAUACGGGGUCAUUGUUCAAUCCUGUAUCAAGACCUUGGAGUUGUCUAAGGCUGUGGGUUUUAAAUACCUGCUGCAGGCCUCCCAUCUCUGGCUCUUUGUUUCCUCUUGCGGUCGCACUAGUGUGGAAUUCUCGGGUGUCAAGG
B7: ENSMUSG00000058297.42|Spock2 (ssRNA)
RNA: GGGAGUUCUACAGUCCGACGAUCGCUUCGAUAUCCGCAUGCUAGUGGCUUGUGUGUAUGUGUGAUAUGAGAUGUGUGUGUAUGAUGUGAGAUGUGAGUGUGUGAUGUGAGAUGUGUGUAUGUGAGAUGUGUGUGUGUGUGUGUGUGUGUGUGAUGUGAGUCACCCAAAGGUCCCUAUGUUAUUGAUUUUCAAAUGCACACUUUCACACACAAGGAUACACUAACAGACCAAAAUCAAUGAGAUGUCCCUGAUCCUGCCCCUCAGCCCAACACCUGGAAUCCCUGCCCUGCCUAAUCAGCCCUACUCUUGCGGUCGCACUAGUGUGGAAUUCUCGGGUGUCAAGG
B8: ENSMUSG00000058297.32|Spock2|59:63;67:80;89:100;114:120;129:138;144:169 (ssRNA)
RNA: GGGAGUUCUACAGUCCGACGAUCGCUUCGAUAUCCGCAUGCUACAAAUGGAUCCGGAAGUCAGUGCGGAGGACCCUGGCUCCAGUGGGGGAGGACUGGGGACACACGCUACACACAUACACACAUAUGAGAACACACACAUACAUGUGAGAUGUGACACACACAUGUGAGAACACACAUACUGAGAACACACACACACACACACACACACACAUGUGAGUCACCCAAAGGUCCCUAUGUUAUUGAUUUUCAAAUGCACACUUUCACACACAAGGAUACACUAACAGACCAAAAUCAAUGAGAUCUCUUGCGGUCGCACUAGUGUGGAAUUCUCGGGUGUCAAGG
B9: ENSMUSG00000058297.34|Spock2 (ssRNA)
RNA: GGGAGUUCUACAGUCCGACGAUCGCUUCGAUAUCCGCAUGCUAGAAGUCAGUGCGGAGGACCCUGGCUCCAGUGGGGGAGGACUGGGGAGUGUGGCUUGUGUGUAUGUGUGAUAUGAGAUGUGUGUGUAUGAUGUGAGAUGUGAGUGUGUGAUGUGAGAUGUGUGUAUGUGAGAUGUGUGUGUGUGUGUGUGUGUGUGUGAUGUGAGUCACCCAAAGGUCCCUAUGUUAUUGAUUUUCAAAUGCACACUUUCACACACAAGGAUACACUAACAGACCAAAAUCAAUGAGAUGUCCCUGAUCCUCUCUUGCGGUCGCACUAGUGUGGAAUUCUCGGGUGUCAAGG
B10: ENSMUSG00000058297.33|Spock2|53:57;61:74;83:94;108:114;123:132;138:163 (ssRNA)
RNA: GGGAGUUCUACAGUCCGACGAUCGCUUCGAUAUCCGCAUGCUAGAUCCGGAAGUCAGUGCGGAGGACCCUGGCUCCAGUGGGGGAGGACUGGGGACACACGCUACACACAUACACACAUAUGAGAACACACACAUACAUGUGAGAUGUGACACACACAUGUGAGAACACACAUACUGAGAACACACACACACACACACACACACACAUGUGAGUCACCCAAAGGUCCCUAUGUUAUUGAUUUUCAAAUGCACACUUUCACACACAAGGAUACACUAACAGACCAAAAUCAAUGAGAUGUCCCUCUCUUGCGGUCGCACUAGUGUGGAAUUCUCGGGUGUCAAGG
B11: ENSMUSG00000058297.35|Spock2 (ssRNA)
RNA: GGGAGUUCUACAGUCCGACGAUCGCUUCGAUAUCCGCAUGCUAAGUGCGGAGGACCCUGGCUCCAGUGGGGGAGGACUGGGGAGUGUGGCUUGUGUGUAUGUGUGAUAUGAGAUGUGUGUGUAUGAUGUGAGAUGUGAGUGUGUGAUGUGAGAUGUGUGUAUGUGAGAUGUGUGUGUGUGUGUGUGUGUGUGUGAUGUGAGUCACCCAAAGGUCCCUAUGUUAUUGAUUUUCAAAUGCACACUUUCACACACAAGGAUACACUAACAGACCAAAAUCAAUGAGAUGUCCCUGAUCCUGCCCCUCUCUUGCGGUCGCACUAGUGUGGAAUUCUCGGGUGUCAAGG
B12: ENSMUSG00000058297.33|Spock2 (ssRNA)
RNA: GGGAGUUCUACAGUCCGACGAUCGCUUCGAUAUCCGCAUGCUAGAUCCGGAAGUCAGUGCGGAGGACCCUGGCUCCAGUGGGGGAGGACUGGGGAGUGUGGCUUGUGUGUAUGUGUGAUAUGAGAUGUGUGUGUAUGAUGUGAGAUGUGAGUGUGUGAUGUGAGAUGUGUGUAUGUGAGAUGUGUGUGUGUGUGUGUGUGUGUGUGAUGUGAGUCACCCAAAGGUCCCUAUGUUAUUGAUUUUCAAAUGCACACUUUCACACACAAGGAUACACUAACAGACCAAAAUCAAUGAGAUGUCCCUCUCUUGCGGUCGCACUAGUGUGGAAUUCUCGGGUGUCAAGG
B13: ENSMUSG00000058297.34|Spock2|47:51;55:68;77:88;102:108;117:126;132:157 (ssRNA)
RNA: GGGAGUUCUACAGUCCGACGAUCGCUUCGAUAUCCGCAUGCUAGAAGUCAGUGCGGAGGACCCUGGCUCCAGUGGGGGAGGACUGGGGACACACGCUACACACAUACACACAUAUGAGAACACACACAUACAUGUGAGAUGUGACACACACAUGUGAGAACACACAUACUGAGAACACACACACACACACACACACACACAUGUGAGUCACCCAAAGGUCCCUAUGUUAUUGAUUUUCAAAUGCACACUUUCACACACAAGGAUACACUAACAGACCAAAAUCAAUGAGAUGUCCCUGAUCCUCUCUUGCGGUCGCACUAGUGUGGAAUUCUCGGGUGUCAAGG
B14: ENSMUSG00000058297.32|Spock2 (ssRNA)
RNA: GGGAGUUCUACAGUCCGACGAUCGCUUCGAUAUCCGCAUGCUACAAAUGGAUCCGGAAGUCAGUGCGGAGGACCCUGGCUCCAGUGGGGGAGGACUGGGGAGUGUGGCUUGUGUGUAUGUGUGAUAUGAGAUGUGUGUGUAUGAUGUGAGAUGUGAGUGUGUGAUGUGAGAUGUGUGUAUGUGAGAUGUGUGUGUGUGUGUGUGUGUGUGUGAUGUGAGUCACCCAAAGGUCCCUAUGUUAUUGAUUUUCAAAUGCACACUUUCACACACAAGGAUACACUAACAGACCAAAAUCAAUGAGAUCUCUUGCGGUCGCACUAGUGUGGAAUUCUCGGGUGUCAAGG
B15: ENSMUSG00000058297.36|Spock2 (ssRNA)
RNA: GGGAGUUCUACAGUCCGACGAUCGCUUCGAUAUCCGCAUGCUAGAGGACCCUGGCUCCAGUGGGGGAGGACUGGGGAGUGUGGCUUGUGUGUAUGUGUGAUAUGAGAUGUGUGUGUAUGAUGUGAGAUGUGAGUGUGUGAUGUGAGAUGUGUGUAUGUGAGAUGUGUGUGUGUGUGUGUGUGUGUGUGAUGUGAGUCACCCAAAGGUCCCUAUGUUAUUGAUUUUCAAAUGCACACUUUCACACACAAGGAUACACUAACAGACCAAAAUCAAUGAGAUGUCCCUGAUCCUGCCCCUCAGCCCCUCUUGCGGUCGCACUAGUGUGGAAUUCUCGGGUGUCAAGG

Biological target: TDP-43 (Homo sapiens, UniProt Q13148 1-414)
Test: RNA Bind-n-Seq with designed 260-mer pool; 25 mM Tris-HCl, 150 mM KCl, 3 mM MgCl2, BSA (printed 500 mg/mL), 20 units/mL SUPERase IN; pH not stated; 500 nM RNA pool, 1 h, 4 C; TDP-43 5, 50, 500 nM; high values mean tight binding
Conditions: protein: recombinant; tags: SBP (GST cleaved off with PreScission; pGEX-GST-SBP)
Outline: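 Streptavidin beads captured recombinant SBP-tagged TDP-43 at 5, 50 or 500 nM, and the beads were incubated for 1 h at 4 °C with 500 nM of an in vitro-transcribed pool of 260-nt 3′ UTR oligos in 25 mM Tris-HCl, 150 mM KCl, 3 mM MgCl2, BSA and SUPERase IN. After washing, bound RNA was eluted with biotin, reverse transcribed, PCR-amplified and sequenced. Binding is reported as R, the mapped-read-normalized abundance of each oligo in the bound sample divided by its abundance in the input. Two independent protein batches served as duplicates.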

Chain of TDP-43 (Q13148 whole entry): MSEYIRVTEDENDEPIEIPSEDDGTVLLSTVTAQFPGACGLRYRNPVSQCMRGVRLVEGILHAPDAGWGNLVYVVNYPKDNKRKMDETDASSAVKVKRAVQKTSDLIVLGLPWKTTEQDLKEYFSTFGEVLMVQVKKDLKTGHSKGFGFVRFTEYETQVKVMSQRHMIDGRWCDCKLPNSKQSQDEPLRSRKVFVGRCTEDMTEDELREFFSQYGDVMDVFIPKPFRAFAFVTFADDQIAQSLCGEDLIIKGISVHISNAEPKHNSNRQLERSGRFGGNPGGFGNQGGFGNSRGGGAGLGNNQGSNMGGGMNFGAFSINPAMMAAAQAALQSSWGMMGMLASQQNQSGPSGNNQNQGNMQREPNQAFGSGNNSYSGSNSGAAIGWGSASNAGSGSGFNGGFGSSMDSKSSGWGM

| Binder | binding signal |
| --- | --- |
| B1 | 1.51 R (bound/input frequency ratio) |
| B2 | 1.64 R (bound/input frequency ratio) |
| B3 | 0.459 R (bound/input frequency ratio) |
| B4 | 0.283 R (bound/input frequency ratio) |
| B5 | 0.19 R (bound/input frequency ratio) |
| B6 | 0.309 R (bound/input frequency ratio) |
| B7 | 5.18 R (bound/input frequency ratio) |
| B8 | 3.96 R (bound/input frequency ratio) |
| B9 | 8.82 R (bound/input frequency ratio) |
| B10 | 2.93 R (bound/input frequency ratio) |
| B11 | 8.03 R (bound/input frequency ratio) |
| B12 | 8.02 R (bound/input frequency ratio) |
| B13 | 2.69 R (bound/input frequency ratio) |
| B14 | 7.46 R (bound/input frequency ratio) |
| B15 | 5.98 R (bound/input frequency ratio) |
